# From PubChem BioAssay AID1159580 (chemical genetic matrix, 2015)
# “And” between values parts separate entries of the source, which are not always exact repeats. Equal values may be shown once. Out of some 5,500 compounds screened, about 2,000 (36%) were called active. Inconclusive results (about 18%) are left out. Cut-off read from the data, not from the text of the source: active = normalized growth mostly below about 0.91 (no sharp cut-off); inconclusive = no clear call, values can overlap the other calls; inactive = mostly above about 0.92. The list shows a part of the results.
# Assay: chemical genetic growth profiling, strain panel (AID 1159580);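 note: tested at 20 µM; growth read once vehicle control cultures reached saturation at 30 °C; 1 = growth at the plate median or of vehicle wells; lower values mean less growth of the strain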
# Conditions: S. cerevisiae deletion strains, growth OD
structure (smiles),measurement,setting,value
CC(=O)Nc1nnc(S(N)(=O)=O)s1,normalized growth,"locus YAL013W, strain DEP1, stronger effect = lower value",0.987 (inactive)
same,normalized growth,"locus YAL021C, strain ccr4, stronger effect = lower value",1 (inactive)
same,normalized growth,"locus YAL026C, strain drs2, stronger effect = lower value",1 (inactive)
same,normalized growth,"locus YAL030W, strain snc1, stronger effect = lower value",1.02 (inactive)
same,normalized growth,"locus YAL040C, strain CLN3, stronger effect = lower value",0.992 (inactive)
same,normalized growth,"locus YBL061C, strain skt5, stronger effect = lower value",1.01 (inactive)
same,normalized growth,"locus YBR009C, strain hhf1, stronger effect = lower value",0.991 (inactive)
same,normalized growth,"locus YBR021W, strain FUR4, stronger effect = lower value",0.944 (inactive)
same,normalized growth,"locus YBR023C, strain chs3, stronger effect = lower value",1.01 (inactive)
same,normalized growth,"locus YBR171W, strain sec66, stronger effect = lower value",1.02 (inactive)
same,normalized growth,"locus YBR229C, strain ROT2, stronger effect = lower value",0.95 (inactive)
same,normalized growth,"locus YBR231C, strain swc5, stronger effect = lower value",1.01 (inactive)
same,normalized growth,"locus YBR279W, strain paf1, stronger effect = lower value",1.01 (inactive)
same,normalized growth,"locus YCL011C, strain gbp2, stronger effect = lower value",1.02 (inactive)
same,normalized growth,"locus YCL016C, strain dcc1, stronger effect = lower value",1 (inactive)
same,normalized growth,"locus YCL029C, strain bik1, stronger effect = lower value",0.987 (inactive)
same,normalized growth,"locus YCL061C, strain MRC1 (second series), stronger effect = lower value",0.999 (inactive)
same,normalized growth,"locus YCL069W, strain vba3, stronger effect = lower value",1.02 (inactive)
same,normalized growth,"locus YCR088W, strain abp1, stronger effect = lower value",1.01 (inactive)
same,normalized growth,"locus YDL005C, strain med2, stronger effect = lower value",0.997 (inactive)
same,normalized growth,"locus YDL035C, strain GPR1, stronger effect = lower value",0.538 (active)
same,normalized growth,"locus YDL040C, strain nat1, stronger effect = lower value",1.01 (inactive)
same,normalized growth,"locus YDL074C, strain BRE1, stronger effect = lower value",0.709 (active)
same,normalized growth,"locus YDL101C, strain DUN1, stronger effect = lower value",0.878 (active)
same,normalized growth,"locus YDL134C, strain PPH21, stronger effect = lower value",0.621 (active)
same,normalized growth,"locus YDL185W, strain tfp1, stronger effect = lower value",0.998 (inactive)
same,normalized growth,"locus YDL192W, strain arf1, stronger effect = lower value",0.915 (active)
same,normalized growth,"locus YDR001C, strain nth1, stronger effect = lower value",1.01 (inactive)
same,normalized growth,"locus YDR069C, strain doa4, stronger effect = lower value",1.01 (inactive)
same,normalized growth,"locus YDR101C, strain arx1, stronger effect = lower value",0.998 (inactive)
same,normalized growth,"locus YDR137W, strain rgp1, stronger effect = lower value",1 (inactive)
same,normalized growth,"locus YDR159W, strain sac3, stronger effect = lower value",0.99 (inactive)
same,normalized growth,"locus YDR162C, strain NBP2, stronger effect = lower value",0.126 (active)
same,normalized growth,"locus YDR195W, strain ref2",1.01 (inactive)
same,normalized growth,"locus YDR297W, strain sur2, stronger effect = lower value",1.01 (inactive)
same,normalized growth,"locus YDR318W, strain mcm21, stronger effect = lower value",0.917 (active)
same,normalized growth,"locus YDR334W, strain swr1, stronger effect = lower value",1.01 (inactive)
same,normalized growth,"locus YDR335W, strain msn5, stronger effect = lower value",1 (inactive)
same,normalized growth,"locus YDR388W, stronger effect = lower value",0.959 (inactive)
same,normalized growth,"locus YDR392W, strain spt3, stronger effect = lower value",1 (inactive)
same,normalized growth,"locus YDR502C, strain sam2, stronger effect = lower value",0.943 (inactive)
same,normalized growth,"locus YEL003W, strain gim4, stronger effect = lower value",1.01 (inactive)
same,normalized growth,"locus YEL037C, strain rad23, stronger effect = lower value",1.02 (inactive)
same,normalized growth,"locus YEL061C, strain CIN8 (second series), stronger effect = lower value",1.02 (inactive)
same,normalized growth,"locus YEL061C, strain CIN8, stronger effect = lower value",0.728 (active)
same,normalized growth,"locus YER002W, strain NOP16, stronger effect = lower value",1.03 (inactive)
same,normalized growth,"locus YER015W, strain faa2, stronger effect = lower value",0.997 (inactive)
same,normalized growth,"locus YER016W, strain bim1, stronger effect = lower value",0.99 (inactive)
same,normalized growth,"locus YER110C, stronger effect = lower value",1.01 (inactive)
same,normalized growth,"locus YER111C, strain swi4, stronger effect = lower value",1.01 (inactive)
same,normalized growth,"locus YER155C, strain BEM2 (second series), stronger effect = lower value",1.03 (inactive)
same,normalized growth,"locus YER155C, strain BEM2, stronger effect = lower value",1.01 (inactive)
same,normalized growth,"locus YER167W, strain BCK2, stronger effect = lower value",0.748 (active)
same,normalized growth,"locus YFR010W, strain ubp6, stronger effect = lower value",1.03 (inactive)
same,normalized growth,"locus YGL078C, strain dbp3, stronger effect = lower value",1 (inactive)
same,normalized growth,"locus YGL086W, strain mad1, stronger effect = lower value",0.864 (active)
same,normalized growth,"locus YGL167C, strain pmr1, stronger effect = lower value",1.01 (inactive)
same,normalized growth,"locus YGL173C, strain kem1, stronger effect = lower value",1.02 (inactive)
same,normalized growth,"locus YGL227W, strain vid30, stronger effect = lower value",1.01 (inactive)
same,normalized growth,"locus YGL240W, strain doc1, stronger effect = lower value",1.01 (inactive)
same,normalized growth,"locus YGL248W, strain PDE1, stronger effect = lower value",0.585 (active)
same,normalized growth,"locus YGL253W, strain hxk2, stronger effect = lower value",1.01 (inactive)
same,normalized growth,"locus YGR078C, strain PAC10, stronger effect = lower value",0.477 (active)
same,normalized growth,"locus YGR135W, strain pre9, stronger effect = lower value",0.81 (active)
same,normalized growth,"locus YGR252W, strain gcn5, stronger effect = lower value",0.824 (inactive)
same,normalized growth,"locus YHR013C, strain ard1, stronger effect = lower value",1.02 (inactive)
same,normalized growth,"locus YHR027C, strain rpn1, stronger effect = lower value",0.999 (inactive)
same,normalized growth,"locus YHR030C, strain SLT2, stronger effect = lower value",0.707 (active) and 1 (inactive)
same,normalized growth,"locus YHR079C, strain IRE1 (second series), stronger effect = lower value",0.996 (inactive)
same,normalized growth,"locus YHR079C, strain IRE1, stronger effect = lower value",0.969 (inactive)
same,normalized growth,"locus YHR094C, strain hxt1, stronger effect = lower value",0.985 (inactive)
same,normalized growth,"locus YHR129C, strain ARP1, stronger effect = lower value",0.728 (active)
same,normalized growth,"locus YHR142W, strain chs7, stronger effect = lower value",1.01 (inactive)
same,normalized growth,"locus YHR200W, strain rpn10, stronger effect = lower value",0.985 (inactive)
same,normalized growth,"locus YIL066C, strain RNR3, stronger effect = lower value",0.24 (active)
same,normalized growth,"locus YIL073C, strain SPO22, stronger effect = lower value",0.202 (active)
same,normalized growth,"locus YIL125W, strain kgd1, stronger effect = lower value",1.01 (inactive)
same,normalized growth,"locus YIR030C, strain dcg1, stronger effect = lower value",1.01 (inactive)
same,normalized growth,"locus YJL092W, strain hpr5, stronger effect = lower value",1.02 (inactive)
same,normalized growth,"locus YJL095W, strain BCK1 (second series), stronger effect = lower value",1.01 (inactive)
same,normalized growth,"locus YJL095W, strain BCK1, stronger effect = lower value",0.773 (active) and 0.995 (inactive)
same,normalized growth,"locus YJL115W, strain asf1, stronger effect = lower value",1.02 (inactive)
same,normalized growth,"locus YJL129C, strain trk1, stronger effect = lower value",1.02 (inactive)
same,normalized growth,"locus YJL134W, strain LCB3, stronger effect = lower value",0.938 (inactive)
same,normalized growth,"locus YJL154C, strain vps35, stronger effect = lower value",1.02 (inactive)
same,normalized growth,"locus YJL164C, strain tpk1, stronger effect = lower value",1 (inactive)
same,normalized growth,"locus YJL166W, strain qcr8, stronger effect = lower value",1.01 (inactive)
same,normalized growth,"locus YJL168C, strain set2, stronger effect = lower value",0.979 (inactive)
same,normalized growth,"locus YJL187C, strain SWE1 (second series), stronger effect = lower value",0.793 (active)
same,normalized growth,"locus YJR043C, strain POL32, stronger effect = lower value",0.398 (active)
same,normalized growth,"locus YJR066W, strain TOR1, stronger effect = lower value",0.97 (inactive)
same,normalized growth,"locus YJR075W, strain HOC1, stronger effect = lower value",1.01 (inactive)
